Hits are enriched below; roughly 19% of the tested compounds scored in any of these assays.
DT40 TDP1 no CPT: qHTS for Inhibitors of human tyrosyl-DNA phosphodiesterase 1 (TDP1): qHTS in cells in absence of CPT; DT40 Tdp1-/- hTDP1 cells, no CPT, ATP luminescence, 48 h; Potency, µM (series often up to 46.2 µM), for inactives: top-dose activity change, negative = growth inhibition, most hits filed as inhibitors; 420,000 tested, 15% active; note: potency is the fitted concentration of half-maximal effect; nearly all actives have a fitted effect of over 55% in size
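Seeded 400 DT40-hTDP1 cells/well (vehicle DMSO, no 20 nM CPT); pinned compounds; ≥48 hr at 37 °C; CellTiter-Glo luminescence as viability measure.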
HT1080-NT tox: qHTS for induction of synthetic lethality in tumor cells producing 2HG: qHTS for the HT-1080-NT fibrosarcoma cell line; HT-1080-NT fibrosarcoma viability, CellTiter-Glo ATP luminescence, 48 h; 360,000 tested, 1.6% active; Potency, µM (series often up to 46.1 µM), for inactives: top-dose activity, negative = less viability, most hits filed as cytotoxic; AID 686970, 2013;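 note: NT is the 2HG producing partner of a matched IDH1 knockdown line; potency is the fitted concentration of half-maximal effect; 0% = DMSO-treated cells and -100% = media-only wells without cells; nearly all actives have a fitted effect of over 55% in size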
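Viability of the 2HG-overproducing fibrosarcoma line after 48 hours of compound exposure at 37 degrees C was determined by luminescence with CellTiter-Glo, and concentration-effect curves were then fitted and categorized.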
DT40 TDP1 CPT: qHTS for Inhibitors of human tyrosyl-DNA phosphodiesterase 1 (TDP1): qHTS in cells in presence of CPT; chicken DT40 Tdp1-/-;hTDP1 cells + 20 nM CPT, ATP luminescence, 48 h; Potency, µM (top dose mostly 46.2 µM), for inactives: at the top dose activity change, negative = growth inhibition, most hits filed as inhibitors; 420,000 tested, 12% active; AID 686979, 2013; note: potency is the fitted concentration of half-maximal effect; nearly all actives have a fitted effect of over 55% in size
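Cell growth measured by CellTiter-Glo luminescence after a minimum 48 h, 37 C compound exposure with 20 nM CPT in Tdp1-knockout DT40 cells stably expressing hTDP1, seeded 400/well; qHTS titration format.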
IL-1B inflam inh: qHTS for Inhibitors of Inflammasome Signaling: IL-1-beta AlphaLISA Primary Screen. THP-1 LPS/ATP IL-1B secretion, AlphaLISA, 16 h; hits give low values. activity change, % at 57.5 µM. 360,000 tested, 4.7% active; in the data active = activity change below about -50%; inconclusive = mostly about -30% to -49%
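Secreted IL-1B measured by AlphaLISA bead assay after 16 h compound exposure of THP-1 cells; compounds (final up to 57.5 uM) added 1 h before LPS (250 ng/mL) and ATP (1.25 mM) stimulation; lower signal means less secretion.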
HT1080 IDH1KD tx: qHTS for induction of synthetic lethality in tumor cells producing 2HG: qHTS for the HT-1080-IDH1KD cell line | Potency, µM (doses to about 46.1 µM), inactives show at the top dose activity, negative = toxicity, hits mostly cytotoxic | 360,000 tested, 2% active | AID 686971, 2013 | HT-1080 IDH1 knockdown viability, ATP luminescence, 48 h;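 note: potency is the fitted concentration of half-maximal effect; 0% = DMSO wells and -100% = cell-free medium wells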
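Assay cells: HT-1080 with IDH1 knockdown, 750 per well, RPMI/5% FBS. Exposure: 48 h at 37 °C following 2 h pre-incubation. Read: CellTiter-Glo luminescence; fitted concentration-response, curve class assigned.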
Starred values were filed as active, the others as inactive; [ ] = remark or other dose. Unless noted, calls come from the whole dose curve; as a rule, active = well fitted curve in the direction sought with a large enough effect; inconclusive = small, poorly fitted or top-dose-only effect, or another doubt; inactive = no such curve, though single readings can be large; an effect the other way counts as inactive or inconclusive. Unless noted, % is set by controls: 0 for no effect and ±100 for the full control effect.

Cc1c(C(=O)NCC(C)C)sc2ncnc(NCC3CCCO3)c12 (stereo not given) was read as DT40 TDP1 no CPT -9% and DT40 TDP1 CPT 4%[9.04 µM].
Screening O=C(Cn1c(-c2cccs2)cc2ccccc21)NCc1ccccc1Br returned DT40 TDP1 no CPT -81% and DT40 TDP1 CPT inconclusive.
O=C(Nc1ccc(Cl)cc1)C1=Cc2ccccc2OC1 was read as DT40 TDP1 no CPT 23µM*, HT1080-NT tox -12%, DT40 TDP1 CPT inconclusive, IL-1B inflam inh -27 and HT1080 IDH1KD tx inconclusive.
`Cc1cc(OCc2ccc(F)cc2)nc(-c2ccccc2O)n1` gave DT40 TDP1 no CPT -17%, HT1080-NT tox 7%, DT40 TDP1 CPT 0%, IL-1B inflam inh 22 and HT1080 IDH1KD tx -2%.
`CC1CN(CCOCCSc2ccc(Cl)cc2)CC(C)O1` (stereo not given) gave DT40 TDP1 no CPT inconclusive, HT1080-NT tox -2%, DT40 TDP1 CPT -21%, IL-1B inflam inh 0 and HT1080 IDH1KD tx -1%.
Screening CCN(CC)c1ccc(NC(=O)C2CCN(S(=O)(=O)c3cnc[nH]3)CC2)c(C)c1 returned DT40 TDP1 no CPT -6% and DT40 TDP1 CPT inconclusive.
`CC(C)C(N)c1csc(Nc2cc(Oc3ccccc3)ncn2)n1` (stereo not given) gave DT40 TDP1 no CPT inconclusive, HT1080-NT tox inconclusive, DT40 TDP1 CPT inconclusive, IL-1B inflam inh -91* and HT1080 IDH1KD tx inconclusive.
CC(C)NC(=O)CCCN1C(=O)c2ccccc2Sc2ncccc21 was read as DT40 TDP1 no CPT 6%, HT1080-NT tox 0%, DT40 TDP1 CPT -6%, IL-1B inflam inh -6 and HT1080 IDH1KD tx 13%.
For COc1ccccc1CNC(=O)c1ccc(NC2=NC3CS(=O)(=O)CC3S2)cc1 (stereo not given) the results were DT40 TDP1 no CPT 18%, HT1080-NT tox 16%, DT40 TDP1 CPT -1%, IL-1B inflam inh -15 and HT1080 IDH1KD tx 24%.
For O=C(Nc1ccc(Cl)cc1)c1ccc2c(c1)OCO2 the results were DT40 TDP1 no CPT -26%, HT1080-NT tox 0%, DT40 TDP1 CPT -2%, IL-1B inflam inh -7 and HT1080 IDH1KD tx 0%.
COc1ccccc1/C=C/C(=O)Nc1nc2n(n1)C(c1ccc(F)cc1)C=C(c1ccccc1)N2 (stereo not given) was read as DT40 TDP1 no CPT 4.6µM* and DT40 TDP1 CPT 10µM*.
Cc1nn2c(NCCN(C)C)c3c(nc2c1-c1ccccc1)CCCC3 was read as DT40 TDP1 no CPT 1µM*, HT1080-NT tox 15µM*, DT40 TDP1 CPT 0.58µM*, IL-1B inflam inh -58* and HT1080 IDH1KD tx 15µM*.
Screening COc1cc(Nc2ccccn2)cc(C(=O)Nc2cccc(C(F)(F)F)c2)c1 returned DT40 TDP1 no CPT inconclusive, HT1080-NT tox inconclusive, DT40 TDP1 CPT 16µM*, IL-1B inflam inh -5 and HT1080 IDH1KD tx inconclusive.
CC(C)c1ccc(NC(=O)COC(=O)C2CC3C=CC2C3)cc1 (stereo not given) was read as DT40 TDP1 no CPT -40%, HT1080-NT tox -7%, DT40 TDP1 CPT -30%, IL-1B inflam inh 2 and HT1080 IDH1KD tx -2%.
`O=C1CCN(Cc2ccc(Br)cc2)CCN1[C@H](CO)Cc1ccccc1` gave DT40 TDP1 no CPT inconclusive, HT1080-NT tox 6%, DT40 TDP1 CPT 20µM*, IL-1B inflam inh -2 and HT1080 IDH1KD tx 0%.
Screening Cc1cc(C(=O)CSc2nc3ccccc3[nH]2)c(C)n1Cc1ccco1 returned DT40 TDP1 no CPT 5.8µM*, HT1080-NT tox inconclusive, DT40 TDP1 CPT 8.2µM*, IL-1B inflam inh -18 and HT1080 IDH1KD tx inconclusive.
Screening Cc1cccc(NC(=O)CCc2nnc3ccc(N4CCC(C)CC4)nn23)n1 returned DT40 TDP1 no CPT -6%, HT1080-NT tox 0%, DT40 TDP1 CPT -8%, IL-1B inflam inh 9 and HT1080 IDH1KD tx 6%.
`CCOc1ccc2c(c1)OC(c1ccc(C)cc1)(C(F)(F)F)NC2=O` (stereo not given) gave DT40 TDP1 no CPT 1.3µM*, HT1080-NT tox inconclusive, DT40 TDP1 CPT 1.5µM*, IL-1B inflam inh -16 and HT1080 IDH1KD tx 2.3µM*.
For COC(=O)C1=C(C)N(Cc2ccccc2)C(=S)N[C@H]1c1ccc(Br)cc1 the results were DT40 TDP1 no CPT -18%, HT1080-NT tox -7%, DT40 TDP1 CPT inconclusive, IL-1B inflam inh -15 and HT1080 IDH1KD tx -19%.
Screening CCc1ccc(/C=N/NC(=O)c2cc(C3CC3)nc3ccc(Br)cc23)s1 returned DT40 TDP1 no CPT 4.6µM*, HT1080-NT tox 6.5µM*, DT40 TDP1 CPT 2.6µM*, IL-1B inflam inh 24 and HT1080 IDH1KD tx 5.8µM*.
For COc1cc(-c2cnc3c(NC=O)cc(-c4ccccc4Cl)cn23)cc(OC)c1OC the results were DT40 TDP1 no CPT 1µM*, HT1080-NT tox inconclusive, DT40 TDP1 CPT 0.82µM*, IL-1B inflam inh 126 and HT1080 IDH1KD tx inconclusive.
`CCOC(=O)/C=C(C)\C=C\c1c[nH]c2ccccc12` gave DT40 TDP1 no CPT 29µM*, HT1080-NT tox inconclusive, DT40 TDP1 CPT -6%, IL-1B inflam inh -64* and HT1080 IDH1KD tx inconclusive.

Screening data as filed in PubChem BioAssay.
